mHTT CaM bind: mutant huntingtin-calmodulin interaction inhibitors – biochemical, AlphaScreen, primary screen. inhibition, % at 15 µM. AID 1671202, 2021. AlphaScreen His-mHTT/GST-CaM binding, luminescence. hit rate 3.6% among 190,000
Pf apPOL inh: Pf-apPOL inhibitors, biochemical, fluorescence | Plasmodium falciparum apicoplast DNA polymerase (apPOL) | Recombinant Pf-apPOL, molecular beacon fluorescence, 1.5 h | inhibition, % at 10 µM | hit rate 0.25% among 210,000
Of the large screens only hits and unclear results are named; the others gave an inactive call. An excerpt weighted towards active compounds, which were near 3.5% of everything screened. Rule as the data show it: active = inhibition above about 50%; inactive = the rest.

Cc1cc(OCc2nc(C(=O)NC(C)C)cs2)ccc1Cl	mHTT CaM bind 66.0
CCCCN1CCc2nc(Nc3ccc(OC)cc3)ncc2C1	mHTT CaM bind 52.3
CCOc1ccc(-c2csc(=Nc3ccccc3)n2CCN2CCOCC2)cc1	none
COc1ccc(C(NC(=O)c2ccccc2)c2ccc3cccnc3c2O)cc1 (configuration not stated)	mHTT CaM bind 100.0
CN(C)c1ccc(C(=O)N2CCC(COc3ccccc3C(=O)N3CCCCC3)CC2)cc1	none
O=C(C1CCCN(c2ccncc2)C1)N1CCN(C2CCCCC2)CC1 (configuration not stated)	none
COc1ccc(CNC(=O)C2(C)CCCN(S(=O)(=O)c3ccccc3C)C2)cc1 (configuration not stated)	none
Cc1cc(Cl)ccc1S(=O)(=O)N1CCCC1c1nc(-c2cccc(F)c2)no1 (configuration not stated)	none
O=C(Cn1nc(-c2ccco2)ccc1=O)Nc1ccc(-c2ccc(=O)[nH]n2)cc1	none
CN1CCCc2cc(C(=O)NCc3ccccc3F)sc21	none
NC(=O)CSc1nnc(Cn2ccc(=O)[nH]c2=O)o1	none
COc1ccc(OC)c(N2CCN(Cc3ccc(F)cc3F)C(C)C2=O)c1 (configuration not stated)	none
O=C(CN1CCCC1)N1CCN(c2ccc([N+](=O)[O-])cc2)CC1	none
Fc1cc(F)cc(CN2CCc3nc(Nc4ccc5c(c4)OCO5)ncc3C2)c1	mHTT CaM bind 73
O=[N+]([O-])c1cccc(CNc2cccc(F)c2)c1	none
N#CC1=C(N)N(c2ccc(F)cc2)C2=C(C(=O)CCC2)C1c1ccc(Br)s1 (configuration not stated)	mHTT CaM bind 86
COc1ccc(C2CC(c3ccc(Br)cc3)=NN2C(=O)CCN2CCOCC2)cc1 (configuration not stated)	mHTT CaM bind 66
CCOc1ccc(N2C(=O)CS/C2=C(\C(Cl)=C(Cl)Cl)[N+](=O)[O-])cc1	mHTT CaM bind 57
COCCCNC(=O)c1ccc(C(C)C)cc1	none
COc1ccc(-c2nnc(C)c(NC3CCCC3)n2)cc1	mHTT CaM bind 52.3
Oc1cccc(C=Nc2c(-c3ccco3)nc3ccccn23)c1	none
COc1ccccc1-c1cn[nH]c1-c1ccc(OCC=C(C)C)cc1O	mHTT CaM bind 67.7
CCOC(=O)C(C#N)=CNC1CCCCNC1=O (configuration not stated)	none (no result: mHTT CaM bind)
COc1ccc(CN2C(=O)NC(=O)/C(=C/c3ccc(OC)c(OC)c3)C2=O)cc1	none
O=C(c1cccc(Cl)c1)N1N=C(C(F)(F)F)CC1(O)c1ccc(Cl)cc1 (configuration not stated)	mHTT CaM bind 76
Cc1ccccc1C1CC(=O)Nc2n[nH]c(-c3ccccc3)c21 (configuration not stated)	none
O=C(O)CCC(=O)Nc1nc2n(n1)C(c1ccccc1)C=C(c1ccccc1)N2 (configuration not stated)	none
Cc1cc(S(=O)c2cc(C)cc(C(C)(C)C)c2O)c(O)c(C(C)(C)C)c1	mHTT CaM bind 72.3 (no result: Pf apPOL inh)
COc1ccc(C2=NN3C(C2)c2ccccc2OC32CCCCC2)cc1 (configuration not stated)	none
CCCCN(C)C(=O)c1c[nH]c2ccc(S(=O)(=O)N(C)c3ccc(C)c(C)c3)cc2c1=O	none
COc1ccc(C(=O)N2CCc3c(c(C(=O)NCc4ccc5c(c4)OCO5)nn3C)C2)cc1	none
COc1cccc(C(CC(=O)N2CCCC2)c2c[nH]c3ccccc23)c1 (configuration not stated)	none
Cc1nc(Cn2cccc2C(=O)Nc2ccccc2)no1	none
CCCc1[nH]nc2c1C1(C(=O)N(CC(=O)O)c3ccccc31)C(C#N)=C(N)O2 (configuration not stated)	none
Cc1cc(C)n(-c2nnc(N)nn2)n1	none (no result: Pf apPOL inh)
CC(C)CC1C(=O)N(Cc2cn(Cc3ccco3)nn2)CCS(=O)(=O)N1Cc1ccc(-c2ccccc2)cc1 (configuration not stated)	mHTT CaM bind 67.8
O=C(Nc1nc2ccccc2s1)C1CC(=O)N(CCc2c[nH]c3ccc(Cl)cc23)C1 (configuration not stated)	mHTT CaM bind 100.3
O=[N+]([O-])c1cccc(S(=O)(=O)N2CCCC2)c1	none
CC(Oc1ccccc1)C(=O)Nc1c2c(nn1C(C)(C)C)CS(=O)(=O)C2 (configuration not stated)	none
O=C1CCCC(=O)N1CCS(=O)(=O)NCC1(c2ccccc2)CCOCC1	none
CC(=O)NC1C(Oc2ccc(C)cc2)OC2COC(C)(C)OC2C1O (configuration not stated)	none
COCC(C)NC(=O)c1c(C)noc1-c1cccc(C(F)(F)F)c1 (configuration not stated)	none
CCn1cc2c3c(cccc31)CN(C(=O)NCc1ccco1)CC2	none
Cc1ccc([C@H]2C[C@H](O)[C@@H](n3cc(-c4ccc(F)cc4)nn3)CN2C(=O)C2CCCCC2)cc1	mHTT CaM bind 73.9
CCC1(CC)OC2c3cc([N+](=O)[O-])ccc3OC(C)N2c2ccccc21 (configuration not stated)	none
O=C(O)CCn1c2c(sc1=O)C1c3ccccc3OCC1CS2 (configuration not stated)	none
COc1ccc2c(CC(=O)N(CC(C)C)CC(C)C)cc(=O)oc2c1	none
COC(=O)Nc1nc(CC(=O)NCc2ccccc2Cl)cs1	none
COc1ccc(NC(=O)c2c(NCc3ccccn3)sc3c2CCC(C)C3)c(OC)c1 (configuration not stated)	none
Fc1cccc(CN2CCc3nc(Nc4ccc5c(c4)OCCO5)ncc3C2)c1	none
Oc1ccc(-c2csc(Nc3ccccn3)n2)c(O)c1	mHTT CaM bind 96.0
O=C(c1cc2ccccc2[nH]1)N1CCCN(c2cc(-c3ccc4c(c3)OCO4)[nH]n2)CC1	mHTT CaM bind 56
Cc1ccc(OCC2CN(Cc3cccs3)CCO2)cc1 (configuration not stated)	none
CC(C)C[C@@H](COCc1cccc(Cl)c1)N1CCN(C(=O)c2ccc(C(F)(F)F)cc2)CCC1=O	mHTT CaM bind 99
COc1cccc(C(=O)N2CCN(c3nc(CN4CCOCC4)cs3)CC2)c1	none
Cc1ccc(S(=O)(=O)N2CCc3c(c(-c4nc(-c5ccccc5)no4)nn3C)C2)cc1C	none
O=C(Cc1csc(NC(=O)c2ccc3c(c2)OCO3)n1)NCCc1c[nH]c2ccccc12	mHTT CaM bind 56
COc1cccc(C2(O)CC(C(F)(F)F)=NN2C(=O)c2ccccc2[N+](=O)[O-])c1 (configuration not stated)	none
CCCCCCCCCCCc1nnc(SCc2ccc(Cl)cc2)n1C	none (no result: mHTT CaM bind)
O=C(NC1CCN(Cc2ccccc2)CC1)c1cccn2c(=O)c3cc(Cl)ccc3nc12	none
Cc1cccc(CNC(=O)c2nn(C)c3c2CN(C(=O)C2CCCCC2)CC3)c1	none
O=C(CN1C(=O)S/C(=C\c2ccc(Cl)cc2)C1=O)Nc1nccs1	none
O=C(O)c1cc(N2C(=O)C=CC2=O)ccc1Cl	Pf apPOL inh 54.6 (no result: mHTT CaM bind)
Cc1ccc(-c2csc(Nc3ccccn3)n2)c(C)c1	none
N=c1c(C(=O)NCc2ccccc2)cc2c(=O)n3ccccc3nc2n1Cc1ccco1	mHTT CaM bind 85
COCCNC(=O)c1ccc2c(c1)nc(C)n2-c1ccc(F)c(F)c1	none
O=C(Cc1ccccc1F)Nc1cc(-c2ccccn2)no1	none
Cc1cccc(N2CCN(C(=O)C3CCN(c4cncnc4N(C)C)CC3)CC2)c1C	mHTT CaM bind 51.8
COc1ccc(-c2csc(Nc3ccccc3)[n+]2CC(O)c2ccc([N+](=O)[O-])cc2)cc1 (configuration not stated)	mHTT CaM bind 65.5

Source: PubChem (University of Kansas High Throughput Screening Laboratory)
